Drawing on PubChem BioAssay (Tox21), this text covers Potency and activity change, negative = cytotoxicity for 40 molecules.

Inconclusive results are not listed. Entries that show only a call come without a potency. The source made the active and inactive calls. Calls come from the whole dose curve; as a rule, active = well fitted cell-killing curve with a large enough effect in the repeat runs; inconclusive = weak or mixed curves, or effect the other way; inactive = no such curve, though single readings can be large or run the other way.

The nature of the assay: Caspase-3/7 induction in CHO-K1 cells by small molecules, qHTS cell viability counter screen (AID 1346979). Note: nearly all actives have a fitted effect of over 35% in size. To be noted: CellTiter-Fluor fluorescence, 17 h; series mostly up to 42.5 µM. An excerpt:
National Center for Advancing Translational Sciences [NCATS]
NIH Chemical Genomics Center [NCGC]
U.S. Environmental Protection Agency [EPA]
National Institutes of Environmental Health Sciences [NIEHS]
National Toxicology Program [NTP]
U.S. Food and Drug Administration [FDA]
Apoptosis is a process of programmed cell death and plays a central role in the development of multicellular organisms. It is a highly regulated process and induces cell death by activating caspases, which are the members of cysteine aspartic acid-specific protease (caspase) family. Caspases involved in apoptosis are classified by their mechanism of action as initiator caspases (caspase-2, -8, -9 and -10) and executioner caspases (caspase-3, -6, and -7). Inhibition of apoptosis results in number of cancers, autoimmune diseases, inflammatory diseases and viral infection. To identify small molecule compounds that induce apoptosis, a homogeneous, luminescent Caspase-Glo 3/7 assay was used. Wild type CHO-K1 cells were used to screen Tox21 libraries for identifying caspase-3/7 activity inducers. Also cytotoxicity of the compounds was tested in parallel by measuring the cell viability using CellTiter-Fluor assay system in the same wells.
Tox21 Assay Protocol Summary:
CHO-K1 cells were dispensed at 1,500 per well in 5uL of culture medium into white solid bottom 1536-well plates (Corning Life Sciences, Corning, NY) using a Multidrop Combi (Thermo Scientific, Waltham, MA) dispenser. The assay plates were incubated at 37 C and 5% CO2 for 5hr, and then 23nL of compounds dissolved in DMSO and positive control were transferred using a Pintool station (Wako, San Diego, CA). The assay plates were incubated at 37C and 5% CO2 for 17hr. For cytotoxicity read, after 16hr incubation at 37C, 1uL CellTiter-Fluor reagent (Promega Corporation, Madison, WI) was added to each well of the assay plates using Flying Reagent Dispenser (FRD, Aurora Discovery, San Diego, CA). After 1hr incubation at 37C and 5% CO2, the fluorescence signal was quantified using a ViewLux plate reader (PerkinElmer, Shelton, CT).
Background: In qHTS, concentration-response curves come from the screen itself.
For `CC(C)OC(=O)c1ccccc1`, the Potency entry was “inactive”.

`CCOC(=O)C(=O)OCC`: the Potency entry was “inactive”. `O=C1OC(=O)C2CCCCC12` (stereo not given): the Potency entry was “inactive”. Consider `Cc1cccn2c(=O)c(-c3nnn[nH]3)cnc12`, for which the Potency entry is “inactive”. On the same count and under the same terms, for `Nc1nc2c(ncn2COC(CO)CO)c(=O)[nH]1` the value was “inactive”. As for `NCCCNCCSP(=O)(O)O`, the activity change, negative = cytotoxicity is 5.53% [at 8.39 µM] (inactive). Regarding `CO/N=C(/C(=O)N[C@@H]1C(=O)N2C(C(=O)OCOC(=O)C(C)(C)C)=C(C)CS[C@H]12)c1csc(N)n1`, the Potency entry was “inactive”. For `c1ccc([C@H]2CN3CCSC3=N2)cc1`, the Potency result is “inactive”. Take `O=C(O)CCCc1ccccc1`: the Potency result is “inactive”. Still for that read-out and setting: in the case of `CCOC(=O)c1c(C)n(C)c2ccc(O)cc12` it was “inactive”; in that of `CCCc1cc(C(N)=S)ccn1`, “inactive”; in that of `COc1ccc2c(c1)c(CC(=O)OCC(=O)O)c(C)n2C(=O)c1ccc(Cl)cc1`, “inactive”. For the molecule `CCC(C)S` (stereo not given), the activity change, negative = cytotoxicity was 5.39% [at 3.27 µM] (inactive). As to `NC(=O)Nc1ccccc1`, the Potency entry is “inactive”. Still for that read-out and setting: in the case of `CC(=O)OCC(=O)[C@@]1(O)CC[C@H]2[C@@H]3CCC4=CC(=O)CC[C@]4(C)[C@H]3C(=O)C[C@@]21C` it was “inactive”; in that of `CC(C)CCCC(C)N` (stereo not given), “inactive”; in that of `C1CN(CCOCCN2CCOCC2)CCO1`, “inactive”. As for `COCCc1ccc(OCC(O)CNC(C)C)cc1` (stereo not given), the Potency result was “inactive”. On to `O=C(O)CNC(=O)c1ccc([N+](=O)[O-])cc1`, for which the Potency result is “inactive”. On to `CC(C)(C)NCCNC(C)(C)C`, for which the Potency entry is “inactive”.

In the case of `O=C(CCCN1CCC(O)(c2cccc(C(F)(F)F)c2)CC1)c1ccc(F)cc1`, the Potency result is “inactive”. Consider `CC(=O)N(CC(O)CO)c1c(I)c(C(=O)NCCO)c(I)c(C(=O)NCC(O)CO)c1I` (stereo not given), for which the Potency entry is “inactive”.

For the molecule `COc1ccccc1OCC(O)CN1CCN(CC(=O)Nc2c(C)cccc2C)CC1` (stereo not given), the Potency entry was “inactive”. For the molecule `Cc1cnc(NS(=O)(=O)c2ccc(N)cc2)nc1`, the Potency entry is “inactive”.

For `Cn1c(N)c(N=O)c(=O)n(C)c1=O`, the Potency result is “inactive”. For `Cc1sccc1Br`, the Potency result is “inactive”.

On to `CN1CC(=O)NC1=N`, for which the Potency result is “inactive”. For the molecule `NS(=O)(=O)c1ccccc1Cl`, the Potency result was “inactive”. Turning to `CN1CCCC1`, the Potency result is “inactive”. In the case of `O=C(O)c1ccccc1OP(=O)(O)O`, the Potency result was “inactive”. Take `N=c1nc(N2CCCCC2)cc(N)n1O`: the Potency result is “inactive”.

With `NS(=O)(=O)c1cc2c(cc1Cl)NC(C1CC3C=CC1C3)NS2(=O)=O` (stereo not given), the Potency result is “inactive”. The same measure, in the same setting: for `COC(=O)CCSCCC(=O)OC` the value was “inactive”; for `c1ccc(CC2=NCCN2)cc1`, “inactive”. On to `CN1CCN(c2cc3c(cc2F)c(=O)c(C(=O)O)cn3-c2ccc(F)cc2)CC1`, for which the Potency entry was “inactive”. In the case of `Cc1ccc(=O)n(-c2ccccc2)c1`, the Potency entry was “inactive”.

Regarding `CC1=CC(C)C(C=O)CC1` (stereo not given), the Potency result was “inactive”. Still for that read-out and setting: for `NS(=O)(=O)c1cc(C(=O)O)cc(N2CCCC2)c1Oc1ccccc1` the value was “inactive”; for `O=C1CCCN1C1CCCCC1`, “inactive”; for `NC(=O)COCCN1CCN(C(c2ccccc2)c2ccc(Cl)cc2)CC1` (stereo not given), “inactive”.
